Among the test systems are MOLT-4 leukemia; SR leukemia; RPMI-8226 leukemia; OVCAR-8 ovarian; OVCAR-5 ovarian; OVCAR-4 ovarian; SK-OV-3 ovarian; IGROV1 ovarian; OVCAR-3 ovarian; HS 578T breast; T-47D breast; MDA-MB-435 melanoma; MCF7 breast; KM12 colon; BT-549 breast; SW-620 colon; HCT-116 colon; NCI/ADR-RES ovarian; HCC-2998 colon.
Holding throughout (assay): NCI-60 one-dose screen, 48 h (100 = growth as untreated, 0 = no growth, -100 = all killed)
Common to all, as to conditions: 10 µM unless noted

Several values for one entry are separate records, joined by “and”; a condition that tells them apart may be missing. Identical values can stand only once. Compounds without any hit were thinned out: in the full panel of roughly 83,000, 20% have a hit.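 Testing used 96-well plates and a 48-hour single-concentration exposure. Example: -40 means 40% of the starting cells died.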 Unmarked numbers belong to inactive results. Activity calls are given as the source filed them. How the source made its calls: active means growth percent below 10; inactive means the rest.

Here are results for 7 compounds from PubChem BioAssay (NCI).

`O=S(=O)(c1ccc(O)cc1)c1ccccc1O`: the growth in the experiment on MOLT-4 leukemia was 103%; in the experiment with SR leukemia it was 103%; in the experiment with RPMI-8226 leukemia it was 99.8%; in the experiment on OVCAR-8 ovarian, 102%; in the experiment with OVCAR-5 ovarian, 98.9%; with OVCAR-4 ovarian, 116%. Besides, the growth in the experiment on SK-OV-3 ovarian was 107%; in the experiment on IGROV1 ovarian, 117%; with OVCAR-3 ovarian, 110%; with HS 578T breast, 104%; in the experiment on T-47D breast, 102%; in the experiment with MDA-MB-435 melanoma it was 110%. Further, the growth in the experiment on MCF7 breast was 104%; in the experiment on KM12 colon it was 107%.

Consider `Oc1cc(N2CC2)c(O)cc1N1CC1`, for which the growth is 9.13% (active) in the experiment with MOLT-4 leukemia; 21.6% in the experiment on SR leukemia; 2.53% (active) with RPMI-8226 leukemia; 11.2% in the experiment on OVCAR-8 ovarian; 2.7% (active) in the experiment with OVCAR-5 ovarian; 18% in the experiment on OVCAR-4 ovarian. For the same compound, the growth is 2.44% (active) with SK-OV-3 ovarian; -38.3% (active) in the experiment on IGROV1 ovarian; -34.4% (active) with OVCAR-3 ovarian; -17.4% (active) in the experiment on HS 578T breast; 19.2% in the experiment with T-47D breast; 30% in the experiment with BT-549 breast. Also, the growth is 0.0051% (active) with MDA-MB-435 melanoma; 3.72% (active) in the experiment with SW-620 colon; -30.3% (active) in the experiment on MCF7 breast; 6.02% (active) with HCT-116 colon; -52.7% (active) in the experiment on KM12 colon.

Take `N#CCc1ccc(CC#N)cc1`: the growth in the experiment with MOLT-4 leukemia was 99.9%; in the experiment with SR leukemia, 97.9%; in the experiment on RPMI-8226 leukemia, 98.8%; with OVCAR-8 ovarian, 104%; in the experiment on OVCAR-5 ovarian, 104%; in the experiment on OVCAR-4 ovarian, 119%. Besides, the growth in the experiment on SK-OV-3 ovarian was 98.5%; with IGROV1 ovarian, 109%; in the experiment on OVCAR-3 ovarian, 110%; in the experiment with HS 578T breast, 96.6%; in the experiment on NCI/ADR-RES ovarian, 110%; in the experiment with T-47D breast, 87.5%. Also, the growth in the experiment with MDA-MB-435 melanoma was 102%; with MCF7 breast it was 91.4%; with HCT-116 colon it was 98.6%; in the experiment on HCC-2998 colon, 108%; in the experiment with KM12 colon it was 102%.

With `CN1CCC2(CC1)C(C#N)C(=O)NC(=O)C2C#N` (stereo not drawn), the growth with MOLT-4 leukemia was 100%; in the experiment on SR leukemia, 86.5%; with RPMI-8226 leukemia, 109%; with OVCAR-8 ovarian it was 99%; in the experiment on OVCAR-5 ovarian it was 104%; in the experiment on OVCAR-4 ovarian it was 97.3%. The growth in the experiment on SK-OV-3 ovarian is 110%; in the experiment with IGROV1 ovarian, 123%; with OVCAR-3 ovarian, 117%; with HS 578T breast, 113%; in the experiment on T-47D breast it was 107%; in the experiment with BT-549 breast it was 103%. Moreover, the growth with MDA-MB-435 melanoma was 97.6%; in the experiment on MCF7 breast, 88.6%; in the experiment with HCT-116 colon, 93.3%; with HCC-2998 colon, 112%; with KM12 colon, 126%.

In the case of `COc1ccc2c(c1)C1(C)CCN(C)CC(C1)C2O` (stereo not drawn), the growth with MOLT-4 leukemia is 94.1%; in the experiment on SR leukemia it was 94.2%; in the experiment on RPMI-8226 leukemia, 98.7%; with OVCAR-8 ovarian it was 101%; with OVCAR-5 ovarian, 99.3%; in the experiment on OVCAR-4 ovarian, 103%. For the same compound, the growth in the experiment on SK-OV-3 ovarian is 107%; in the experiment on IGROV1 ovarian, 86.9%; in the experiment with OVCAR-3 ovarian, 109%; with HS 578T breast, 116%; in the experiment with T-47D breast, 95.2%; in the experiment on BT-549 breast, 98.2%. For the same compound, the growth in the experiment on MDA-MB-435 melanoma was 105%; with SW-620 colon it was 101%; with MCF7 breast, 96%; in the experiment with HCT-116 colon it was 97.8%; in the experiment with HCC-2998 colon, 89.9%; with KM12 colon it was 102%.

With `O=c1[nH]c(=O)n(Cl)c(=O)n1Cl`, the growth in the experiment with MOLT-4 leukemia is 113% and 104%; in the experiment with SR leukemia, 102% and 113%; in the experiment on RPMI-8226 leukemia, 82.1%; in the experiment with OVCAR-8 ovarian, 103% and 108%; in the experiment on OVCAR-5 ovarian, 102% and 96.2%; in the experiment on OVCAR-4 ovarian, 115% and 109%. Besides, the growth was 111% and 109% with SK-OV-3 ovarian; 124% and 96.9% with IGROV1 ovarian; 111% and 110% with OVCAR-3 ovarian; 115% and 96.8% in the experiment on NCI/ADR-RES ovarian; 112% and 95.3% in the experiment on T-47D breast; 108% and 110% with BT-549 breast. For the same compound, the growth with MDA-MB-435 melanoma was 102% and 114%; in the experiment with MCF7 breast it was 108% and 86%; with HCT-116 colon it was 113% and 99.4%; in the experiment with HCC-2998 colon, 123% and 96%; with KM12 colon, 101% and 107%.

Take `CCN1C(=O)NC(=O)C(C)(N2C(=O)c3c(F)c(F)c(F)c(F)c3C2=O)C1=O` (stereo not drawn): the growth in the experiment with MOLT-4 leukemia was -51.3% (active); with SR leukemia, -64.6% (active); in the experiment on RPMI-8226 leukemia, 2.56% (active); with OVCAR-8 ovarian, 3.31% (active); with OVCAR-5 ovarian, 42.7%; in the experiment on OVCAR-4 ovarian, 1.91% (active). The growth in the experiment on SK-OV-3 ovarian is 96.9%; in the experiment on IGROV1 ovarian, -58.8% (active); in the experiment on OVCAR-3 ovarian it was -89.9% (active); in the experiment with NCI/ADR-RES ovarian, 17.9%; with T-47D breast, 23.5%; in the experiment on BT-549 breast, 35.9%. Further, the growth in the experiment with MDA-MB-435 melanoma is 21.6%; with SW-620 colon, -77.9% (active); in the experiment on MCF7 breast it was 13.3%; with HCT-116 colon it was -38.8% (active); with HCC-2998 colon, 40.8%; with KM12 colon it was -59.7% (active).
